Experimental data published in ChEMBL document CHEMBL1201862, “PubChem BioAssay data set” (2004).
Among all 400,000 compounds or so, about 2,100 (0.53%) were called active. Inconclusive results (about 14%) are left out. The rule behind the calls is not given here. The full list was thinned out, with actives kept by preference.

The compounds below were run against Ataxin-2 (Homo sapiens) (UniProt Q99700) (assay: qHTS for Inhibitors of ATXN expression.).
Type: functional

Sequence of Ataxin-2 (Homo sapiens) (Q99700 whole entry): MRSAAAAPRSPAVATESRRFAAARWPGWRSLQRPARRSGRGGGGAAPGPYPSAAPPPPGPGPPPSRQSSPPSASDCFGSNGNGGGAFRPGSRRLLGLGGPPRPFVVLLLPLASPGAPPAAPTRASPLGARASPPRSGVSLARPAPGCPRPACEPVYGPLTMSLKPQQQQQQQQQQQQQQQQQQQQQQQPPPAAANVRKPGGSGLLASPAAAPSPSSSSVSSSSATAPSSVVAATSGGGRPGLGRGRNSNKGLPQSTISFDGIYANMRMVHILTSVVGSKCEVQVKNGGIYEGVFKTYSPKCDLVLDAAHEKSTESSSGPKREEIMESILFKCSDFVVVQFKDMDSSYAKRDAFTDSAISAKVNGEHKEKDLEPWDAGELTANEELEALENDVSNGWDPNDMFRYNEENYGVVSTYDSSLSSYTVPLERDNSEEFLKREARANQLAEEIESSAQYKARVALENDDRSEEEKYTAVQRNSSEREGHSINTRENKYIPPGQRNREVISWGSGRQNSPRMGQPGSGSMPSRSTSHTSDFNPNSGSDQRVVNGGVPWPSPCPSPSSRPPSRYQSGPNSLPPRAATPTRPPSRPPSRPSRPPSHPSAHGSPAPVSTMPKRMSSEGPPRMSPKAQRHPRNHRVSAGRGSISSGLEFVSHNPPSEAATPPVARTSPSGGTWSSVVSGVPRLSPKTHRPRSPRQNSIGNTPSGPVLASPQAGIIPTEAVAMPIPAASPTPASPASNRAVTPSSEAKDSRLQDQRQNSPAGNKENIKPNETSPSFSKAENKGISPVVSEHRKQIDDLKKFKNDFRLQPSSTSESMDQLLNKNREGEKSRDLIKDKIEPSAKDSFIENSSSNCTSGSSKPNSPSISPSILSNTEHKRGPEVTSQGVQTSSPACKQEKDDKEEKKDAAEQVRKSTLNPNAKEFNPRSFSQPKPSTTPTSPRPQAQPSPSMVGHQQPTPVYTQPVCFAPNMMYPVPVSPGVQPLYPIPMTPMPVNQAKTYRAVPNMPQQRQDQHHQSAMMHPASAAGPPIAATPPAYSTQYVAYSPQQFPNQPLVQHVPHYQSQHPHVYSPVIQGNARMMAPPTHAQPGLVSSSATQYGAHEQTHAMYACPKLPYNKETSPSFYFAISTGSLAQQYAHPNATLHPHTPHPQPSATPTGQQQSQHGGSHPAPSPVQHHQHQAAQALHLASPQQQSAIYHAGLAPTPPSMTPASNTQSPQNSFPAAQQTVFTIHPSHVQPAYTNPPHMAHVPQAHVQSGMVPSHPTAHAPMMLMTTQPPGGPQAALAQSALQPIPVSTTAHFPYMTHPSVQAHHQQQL

Row | SMILES | Potency
1 | CCOC(=O)c1nc(Nc2ccccc2CC)c2ccccc2n1 | inactive
2 | O=C(Nc1ccccc1N1CCOCC1)c1cc(Br)c(Br)s1 | inactive
3 | O=S(=O)(c1ccccc1)c1ccc(N2CCCCCC2)cc1 | inactive
4 | CCOC(=O)N1CCC(NS(=O)(=O)c2ccc(C)cc2)CC1 | inactive
5 | CN1C(=O)c2ccccc2N(C)C1c1ccccc1Cl (centres undefined) | inactive
6 | COc1ccc(OC)c(Nc2cc(C(=O)NCc3ccccc3)c3ccccc3n2)c1 | inactive
7 | COc1cc(/C=C(\C#N)c2nc3ccccc3n2C)cc(OC)c1O | inactive
8 | CCCC(=O)N(Cc1cc2cc(OC)ccc2nc1O)c1ccccc1OC | inactive
9 | Cc1ccc(S(=O)(=O)N2CCN(C(=O)c3cc(C4CC4)nc4c3cnn4C(C)C)CC2)cc1 | inactive
10 | COc1ccc(Cl)cc1NC(=O)Cn1c(=O)n(CCCC(=O)NCCc2ccc(OC)c(OC)c2)c(=O)c2ccccc21 | 39.8 µM (active)
11 | CCOC(=O)NC(=O)/C(=C/Nc1ccc(Cl)c(Cl)c1Cl)C(C)=O | inactive
12 | O=S(=O)(NCCc1ccc(F)cc1)c1cccc2cccnc12 | inactive
13 | Cc1ccc(CNC(=O)CN(c2ccc(C(C)C)cc2)S(=O)(=O)c2c(C)n[nH]c2C)cc1 | 35.5 µM (active)
14 | Cc1ccc(S(=O)(=O)Nc2cccc(N(C)S(C)(=O)=O)c2)cc1[N+](=O)[O-] | inactive
15 | CC1CN(c2ccc([N+](=O)[O-])c(NCCOc3ccc(Cl)cc3)c2)CC(C)N1 (centres undefined) | inactive
16 | COc1ccccc1C1CCCN1Cc1nc(-c2ccc(C)s2)oc1C (centres undefined) | inactive
17 | COc1ccc(/N=c2\oc3cc(O)ccc3cc2C(=O)NCC2CCCO2)c(OC)c1 (centres undefined) | inactive
18 | O=C(CCl)N1N=C(c2cccs2)CC1c1ccco1 (centres undefined) | 5.32 µM (active)
19 | C=C1C(=O)C2=CC1CCC(=O)C1(C)CCC(OC(C)=O)C(C)(C)C1CC2O (centres undefined) | 28.2 µM (active)
20 | S=C(NNC(=S)NC1CC2C=CC1C2)NC1CC2C=CC1C2 (centres undefined) | inactive
21 | Cc1cc(/C=C2/C(=N)N3C(=NC2=O)SN=C3S(C)(=O)=O)c(C)n1-c1ccccc1 | inactive
22 | COc1ccccc1NCC(=O)N/N=C/c1sccc1C | inactive
23 | Cn1c2nc(=O)n(-c3ccccc3)c(=O)c-2nc2c1CCCC2 | inactive

Row | SMILES | Potency
24 | C=CC[C@@H](Cc1ccc(F)cc1)C(=O)OC[C@@H]1CCCN1C(=O)[C@H](CC=C)CC(=O)N[C@H](CO)Cc1ccccc1 | 39.8 µM (active)
25 | CCCc1c(-c2ccc(O)cc2)nn(-c2ccc(O)cc2)c1-c1ccc(O)cc1 | 25.1 µM (active)
26 | Cc1oc2c(c1C(=O)c1ccccc1)C(=O)C(=O)c1ccccc1-2 | 3.98 µM (active)
27 | COc1ccc(N(C(=O)c2cnccn2)C(C(=O)NCc2ccccc2)c2ccc(O)cc2)cc1 (centres undefined) | inactive
28 | O=C(COc1ccc([N+](=O)[O-])cc1)N(C1CCCCC1)C1CCS(=O)(=O)C1 (centres undefined) | inactive
29 | COC(=O)N/N=C/c1cccc(OC(=O)c2ccc3c(c2)OCO3)c1 | inactive
30 | CCC(=O)Oc1c(C(=O)CC)cc2c(C)cc(=O)oc2c1C | inactive
31 | Cc1ccc(CNC(=O)c2cccc3c2C(=O)c2ccc(N4CCC(C)CC4)cc2S3(=O)=O)cc1 | inactive
32 | O=C(Oc1cc(=O)oc2c1c(=O)n1c3c(cccc23)CC1)c1ccccc1 | inactive
33 | CN(C)CC(O)CN(c1ccccc1)c1ccccc1 (centres undefined) | inactive
34 | CCOC(=O)CN1C(=O)CC(c2ccc([N+](=O)[O-])cc2)C1=O (centres undefined) | inactive
35 | CCc1ccc(N(C(=O)c2ccco2)C(C(=O)NC2CCCC2)c2ccncc2)cc1 (centres undefined) | inactive
36 | CC(=O)Nc1cccc(C(=O)/C=C/c2ccc(Br)cc2)c1 | 20 µM (active)
37 | Cc1ccnn1CC(=O)N/N=C/c1c[nH]nc1-c1ccccc1 | inactive
38 | COc1ccc(C(C(=O)NC2CCCCC2)N(C(=O)CCl)c2ccc(C)cc2)cc1 (centres undefined) | 7.08 µM (active)
39 | O=C(Nc1ccc(N2CCOCC2)c(S(=O)(=O)Nc2cc(Cl)ccc2Cl)c1)c1cccnc1 | inactive
40 | O=C1CCC(=O)N1c1nc2n(n1)C(c1ccccc1)C=C(c1ccc(Br)cc1)N2 (centres undefined) | inactive
41 | COc1ccc(CNCCC(c2ccc(OC(C)C)cc2)C(C)C)cc1OC (centres undefined) | 25.1 µM (active)
42 | CCN(CC)C(=O)c1sc2nc(-c3ccccc3)ccc2c1N | inactive
43 | CCOc1cc2c(cc1/C=C1/NC(=O)N(CC(=O)OC)C1=O)OCO2 | inactive
44 | Cc1ccc(C2=CC(c3ccc(Cl)cc3)n3nc(-c4ccc(C)cc4)nc3N2)cc1 (centres undefined) | inactive
45 | O=C1c2ccccc2C(=O)c2[nH]c(O)nc21 | 25.1 µM (active)
46 | CC(O)CNCCCCOc1ccc(OCc2ccccc2)cc1 (centres undefined) | inactive

Row | SMILES | Potency
47 | Cc1ccc(S(=O)(=O)N2C[C@@H](C)[C@]3(C2)[C@H](O)[C@H](OC(=O)Nc2cccs2)C[C@H]2C(=O)N(c4ccccc4)C(=O)[C@H]23)cc1 | 35.5 µM (active)
48 | CN(C)c1c2ccccc2nc2c(F)c(F)c(F)c(F)c12 | inactive
49 | Cc1ccc(S(=O)(=O)NN2C(=O)c3ccccc3NC2c2ccccc2)cc1 (centres undefined) | 35.5 µM (active)
50 | Cc1ccc2c(Cl)cc(Cl)c(OCC(=O)OCC(=O)Nc3ccc(C#N)cc3)c2n1 | inactive
51 | Cc1ccc(O)c(Nc2c3ccccc3nc3ccccc23)c1 | inactive
52 | CC(NC(=O)OC(C)(C)C)C(=O)NC(CCC(=O)OCc1ccccc1)C(N)=O (centres undefined) | inactive
53 | Cc1nc(C/C(=N\N)c2ccc(O)cc2O)cs1 | inactive
54 | COC(=O)Cc1c(C)c2ccc3c(c2oc1=O)CN(Cc1ccccc1OC)CO3 | inactive
55 | CCCc1nn(C)c(C(=O)Nc2ccc(Cl)cc2)c1Cl | inactive
56 | O=C(O)c1ccccc1N(c1ccccc1)c1ccccc1 | inactive
57 | O=C(COc1ccc(S(=O)(=O)N2CCOCC2)cc1Cl)NCc1ccc2c(c1)OCO2 | inactive
58 | COc1cccc(-c2sc3ccccc3c2-c2ccc(OCCN(C)C)cc2)c1 | 28.2 µM (active)
59 | O[C@H]1CN(CC2CCCCC2)[C@@H](c2ccc(Cl)cc2)C[C@@H]1n1cc(C2CC2)nn1 | 20 µM (active)
60 | Fc1ccc(N2CCN(C(S)=NCc3ccco3)CC2)cc1 | inactive
61 | O=C(OC12CC3CC(CC(C3)C1)C2)c1ccc(NCc2cc(O)ccc2O)cc1 | 8.44 µM (active)
62 | C=CCNC(=O)CSc1nc2sc3c(c2c(=O)n1CCCOC)CCC3 | inactive
63 | O=C(Nc1cccc(-c2cn3c(n2)SCC3)c1)c1ccc2c(c1)OCO2 | inactive
64 | CCCCCC(=O)N[C@@H](c1ccccc1)[C@@H](O)C(=O)O[C@H]1C[C@@]2(O)[C@@H](OC(=O)c3ccccc3)C3[C@](C)(C(=O)[C@H](OC(C)=O)C(=C1C)C2(C)C)[C@@H](O)C[C@H]1OC[C@@]31OC(C)=O (some centres undefined) | 6.31 µM (active)
65 | CCOC(=O)c1cc(C#N)c(Nc2ccccc2OC)nc1C(F)(F)F | inactive
66 | N#CCCN(C(=O)CCl)c1cccc(Cl)c1 | 8.91 µM (active)
67 | CCOC(=O)C1=C(COc2ccccc2)NC(=O)NC1c1ccc2ccccc2c1 (centres undefined) | 35.5 µM (active)
68 | COc1ccc(C2=CC(c3ccc(C)cc3)n3nnnc3N2)cc1 (centres undefined) | inactive
69 | COc1ccccc1-c1noc(CSc2nnc(Cc3ccccc3)n2-c2ccc(C)c(C)c2)n1 | 35.5 µM (active)

Row | SMILES | Potency
70 | CCOc1ccc2nc(O)c(CN(Cc3cccs3)Cc3nnnn3C(C)(C)CC)cc2c1 | 35.5 µM (active)
71 | COc1ccc(CNC(=O)COC(=O)c2ccc(C)c(S(=O)(=O)N3CCOCC3)c2)cc1OC | inactive
72 | O=C(CN1C(=O)/C(=C\c2cccc(Br)c2)Oc2ccccc21)NCCCN1CCOCC1 | 39.8 µM (active)
73 | O=C(CCl)Nc1cccc(Oc2ccccc2)c1 | 8.44 µM (active)
74 | O=c1cc(-c2ccccc2)c2ccc3c(c2o1)CN(Cc1cccc(Cl)c1)CO3 | inactive
75 | CCN1C(=O)c2cccc3c(S(=O)(=O)N(C)C)ccc1c23 | inactive
76 | O=c1c(-c2nc3ccccc3s2)cccn1Cc1ccc(Cl)c(Cl)c1 | inactive
77 | COc1ccc(C2C=C(c3ccc(C)c(C)c3)Nc3ncnn32)c(OC)c1OC (centres undefined) | inactive
78 | CN(C)CCCn1c(N)c(C#N)c2nc3ccccc3nc21 | inactive
79 | N=C1SC(c2ccccc2)C(=O)N1c1ncc(Cc2ccccc2Cl)s1 (centres undefined) | 12.6 µM (active)
80 | COc1cc(C2CC(c3cccnc3)=NN2c2ccc(F)cc2)cc(OC)c1OC (centres undefined) | inactive
81 | CCOC(=O)CC(NC(=O)CCc1c(C)nc2c(-c3ccccc3)c(C)nn2c1C)c1ccc(OC(C)C)cc1 (centres undefined) | 39.8 µM (active)
82 | C/N=C1\C(=O)c2ccccc2C(O)=C1N(C(C)=O)c1ccc(Br)cc1 | 14.1 µM (active)
83 | COc1ccc(CNC[C@@H](CCCCN(C)Cc2ccc(OC)cc2)N2C[C@H](c3ccccc3)N(CCc3ccc(Cl)c(Cl)c3)C(=O)C2=O)cc1 | 25.1 µM (active)
84 | O=C(NCc1ccccc1)c1c(Cl)nc(Cl)c(Cl)c1Cl | 39.8 µM (active)
85 | CCn1ccnc1CN1CCc2c([nH]c3ccccc23)C1CC(C)C (centres undefined) | inactive
86 | Cc1cc(NC(=O)C(C)SCC(=O)O)no1 (centres undefined) | inactive
87 | O=C(O)CSCC(=O)NCc1csc2ccc(Cl)cc12 | inactive
88 | COc1cccc(NC(=O)CSc2c3c(nc4ccccc24)CCCC3)c1 | 35.5 µM (active)
89 | CN(C)CCn1cnc2c(c1=N)C(c1ccccc1)c1ccc3ccccc3c1O2 (centres undefined) | 28.2 µM (active)
